# Source: PubChem (National Center for Advancing Translational Sciences (NCATS))
# Compounds with a hit are over-represented: about 5.7% of the library has one in this group of screens.
# JMJD2A Tudor: JMJD2A Tudor domain (human) inhibition; AlphaScreen JMJD2A-Tudor / H3K4me3 peptide binding; O75164; 4.4% of 390,000 active; AID 504339; Potency, µM (highest dose often 114 µM), for the others: at the highest dose activity change, negative = inhibition, usual class: inhibitors; note: potency is the fitted concentration of half-maximal effect; % is set by controls: 0 for no effect and ±100 for the full control effect; nearly all actives have a fitted effect of over 50% in size
# Target sequence (O75164 whole entry, looked up, the tested form may be a part): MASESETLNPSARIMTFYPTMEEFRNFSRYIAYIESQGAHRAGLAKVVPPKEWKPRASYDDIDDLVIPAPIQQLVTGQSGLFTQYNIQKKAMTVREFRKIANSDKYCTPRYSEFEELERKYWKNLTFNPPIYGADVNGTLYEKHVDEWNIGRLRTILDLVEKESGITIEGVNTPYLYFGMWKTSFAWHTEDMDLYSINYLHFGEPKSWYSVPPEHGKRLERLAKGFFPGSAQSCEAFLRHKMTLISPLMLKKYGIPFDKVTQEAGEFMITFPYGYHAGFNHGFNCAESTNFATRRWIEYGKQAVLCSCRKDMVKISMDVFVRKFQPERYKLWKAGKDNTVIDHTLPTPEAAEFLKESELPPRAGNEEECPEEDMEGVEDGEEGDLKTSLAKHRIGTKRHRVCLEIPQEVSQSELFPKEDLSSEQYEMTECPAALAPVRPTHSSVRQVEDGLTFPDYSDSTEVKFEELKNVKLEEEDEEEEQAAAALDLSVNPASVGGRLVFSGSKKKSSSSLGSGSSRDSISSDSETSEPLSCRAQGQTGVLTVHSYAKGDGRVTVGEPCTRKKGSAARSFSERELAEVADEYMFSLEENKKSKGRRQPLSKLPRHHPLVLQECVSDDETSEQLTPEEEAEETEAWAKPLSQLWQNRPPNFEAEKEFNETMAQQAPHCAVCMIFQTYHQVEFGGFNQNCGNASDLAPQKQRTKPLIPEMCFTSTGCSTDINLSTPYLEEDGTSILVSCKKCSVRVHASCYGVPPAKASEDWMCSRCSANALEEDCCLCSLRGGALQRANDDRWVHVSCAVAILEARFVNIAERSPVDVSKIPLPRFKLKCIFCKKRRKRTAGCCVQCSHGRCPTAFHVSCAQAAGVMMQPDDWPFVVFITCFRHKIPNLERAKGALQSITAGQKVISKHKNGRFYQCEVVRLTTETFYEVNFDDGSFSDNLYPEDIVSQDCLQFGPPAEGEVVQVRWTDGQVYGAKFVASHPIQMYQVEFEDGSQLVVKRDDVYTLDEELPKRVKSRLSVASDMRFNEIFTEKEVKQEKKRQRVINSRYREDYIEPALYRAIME
# HP1b chromo inh: HP1-beta chromodomain-methylated histone interaction inhibition; AlphaScreen HP1-beta / biotin-H3K9me3 peptide binding; Potency, µM (doses to about 114 µM), for the others: at the highest dose activity change, negative = inhibition, hits mostly inhibitors; 0.56% of 390,000 active; AID 540317; note: potency is the fitted concentration of half-maximal effect; nearly all actives have a fitted effect of over 70% in size
#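 AlphaScreen: HP1-beta (50 nM) preformed 30 min with biotin-H3(1-18)K9me3 peptide (50 nM) in PBS pH 7.4, 0.01% Tween-20. Compound added for 30 min at RT, then streptavidin donor/nickel chelate acceptor beads (10 ug/mL) for 30 min.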
# L3MBTL1 inh: blocks human L3MBTL1; 0.66% of 230,000 active; AID 485360; AlphaScreen L3MBTL1–H3K9me1 peptide binding; Q9Y468; Potency, µM (titrated, usually from 57.1 µM), without a hit: at the highest dose activity, negative = inhibition, usual class: inhibitors; note: potency is the fitted concentration of half-maximal effect; % is set by controls: 0 for no effect and ±100 for the full control effect; nearly all actives have a fitted effect of over 60% in size
#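 Read-out is AlphaScreen signal from streptavidin donor and nickel chelate acceptor beads (10 ug/mL final each) bridging L3MBTL1 (50 nM) and biotinylated K9-monomethylated H3(1-15) peptide (75 nM), after 30 min compound exposure at room temperature.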
# PI5P4Ka inh: blocks human PI5P4K alpha kinase activity; P48426; PI5P4Kalpha enzyme, ADP-Glo luminescence, 60 min; active compounds read low; max response, %; 1.2% of 330,000 active; active = max response of -50% or lower; inconclusive = between -30% and -50%; inactive = -30% or higher; note: value at the top dose of about 77 µM; % is set by controls: 0 for no effect and ±100 for the full control effect
#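 Reactions run in 0.038 M HEPES pH 7.4, 0.28 mM EGTA, 0.1% CHAPS and 5% DMSO, with PI5P4Kalpha, substrate, compound and 5 microM ATP final, one hour at room temperature. Readout is ADP-Glo luminescence.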
# BAZ2B block: blocks human BAZ2B; Q9UIF8; AlphaScreen BAZ2B-H3K14Ac peptide displacement; Potency, µM (top dose mostly 114 µM), for inactives: top-dose activity change, negative = inhibition, most hits filed as inhibitors; 4.4% of 360,000 active; AID 504333; note: potency is the fitted concentration of half-maximal effect; % is set by controls: 0 for no effect and ±100 for the full control effect; nearly all actives have a fitted effect of over 60% in size
#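 BAZ2B 50 nM plus b-H3(5-23)K14Ac 50 nM, PBS pH 7.4/0.01% Tween-20, 30 min RT; compound added (max 110 uM), 30 min RT; streptavidin donor/Ni-chelate acceptor beads 10 ug/mL final, 20 min dark; AlphaScreen read.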
# KDM4E inh: inhibitors of human JMJD2E histone demethylase; JMJD2E catalytic domain, FDH-coupled NADH fluorescence (FDH is formaldehyde dehydrogenase); 1.6% of 230,000 active; AID 2147; B2RXH2; Potency, µM (highest dose often 57.1 µM), for the others: top-dose activity change, negative = inhibition, actives largely listed as inhibitors; active = well fitted inhibition curve with a large enough effect, not every such curve was filed as active; inconclusive = small, poorly fitted or top-dose-only effect, or another doubt; inactive = no such curve, though single readings can be large or run the other way;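 note: potency is the fitted concentration of half-maximal effect; 0% = wells with enzyme and -100% = buffer wells without enzyme; nearly all actives have a fitted effect of over 50% in size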
# Starred values were filed as active, the others as inactive; ? = inconclusive; · = no result shown; [ ] = remark or other dose. Unless noted, calls come from the whole dose curve; as a rule, active = well fitted inhibition curve with a large enough effect; inconclusive = small, poorly fitted or top-dose-only effect; inactive = no such curve, though single readings can be large or run the other way.
SMILES,JMJD2A Tudor,HP1b chromo inh,L3MBTL1 inh,PI5P4Ka inh,BAZ2B block,KDM4E inh
COc1ccc(Cn2nnnc2C(c2ccc(N(C)C)cc2)N2CCC(C)CC2)cc1 (stereo unspecified),45µM*,-48%,-11%,2,28µM*,?
NC1(C(=O)O)CC1,3.2µM*,28%,·,-2,·,?
COCCN1C(=O)N[C@@H](c2cccc(C(F)(F)F)c2)C(C(=O)OC)=C1C,?,17%,·,-4,·,7%[11.4 µM]
COc1ccc(NC(=O)Cn2cc(C(=O)c3ccccc3)c(=O)c3cc(OC)ccc32)c(OC)c1,-13%,31%,·,·,0%,·
O=c1c2c(-c3cccs3)csc2[nH]c(=S)n1-c1ccccc1,-4%[57.1 µM],-2%,-4%,?,-32%,-1%
C/C(=N\NC(=O)c1c[nH]c2ccccc12)c1ccccn1,50µM*,39%,8.9µM*,4,10µM*,?
Cc1ccc(NC(=O)c2cc(NC(=O)/C=C\C(=O)O)ccc2N2CCCCC2)cc1,-30%,4%,·,-69*,?,·
COc1ccc(C2/C=C\CN(S(=O)(=O)CC34CCC(CC3=O)C4(C)C)CC(=O)N2Cc2ccc(F)cc2)cc1 (stereo unspecified),-17%,43%,·,·,·,·
CCCC[C@@H]1C[C@H]1C(NS(=O)(=O)c1cccc2cccnc12)c1ccc(-c2ccccc2)cc1 (stereo partly specified),·,·,·,·,·,-14%
CCOc1ccc(CN2CCN(S(=O)(=O)c3ccc(Cl)cc3)CC2)cc1,?,-32%,·,·,-1%,·
COc1cc(/C=C2\SC(=S)N(c3cccnc3)C2=O)ccc1O,-31%,34%,·,-7,?,8%
OCCN(CCO)Cc1ccc(Br)cc1,20µM*,-35%,·,-5,50µM*,-8%
O=c1cc(CO)oc(CN2CCN(CCO)CC2)c1O,2.8µM*,-2%,·,-1,-30%,?
Nc1[nH]c(N=NC(=O)c2ccccc2)c2ccccc12,6%,27%,11%,-10,?,3%
CCC(C)Sc1nnc(CNS(=O)(=O)c2ccc(F)cc2)n1C (stereo unspecified),-3%,56%,·,2,-4%,·
O=C(/C=C/c1ccc2c(c1)OCCCO2)c1ccc2ccccc2c1O,28µM*,25µM*,?,41,10µM*,?
Cc1ccc2nc(N3CCOCC3)c(C=O)cc2c1,4%,37%,1%,-1,4%,·
COc1ccc(Cl)cc1C(=O)NNC(=O)C1COc2ccccc2O1 (stereo unspecified),22µM*,-10%,·,-60*,-12%,-3%
Cc1ccc2cccc(NC(=O)C(C)(C)Oc3ccc(Br)cc3)c2n1,53%,94%,·,·,25%,·
Cn1c(-c2ccc(C(C)(C)C)cc2)n[nH]c1=S,22µM*,-25%,-9%,-17,1%,?
Cc1cc(C)cc(NC(=O)Cn2nnc(-c3nc(-c4ccncc4)no3)c2N)c1,56µM*,72%,·,·,?,·
COc1cc(O)c(C(CC(=O)N2CCCC2)c2ccc(N(C)C)cc2)c(OC)c1 (stereo unspecified),?,-13%,·,4,?,3%
C[C@H](NC(=O)c1nc[nH]c1C(=O)N[C@@H](Cc1ccccc1)C(=O)OCc1ccccc1)C(=O)OCc1ccccc1,-26%,45%,-1%,14,-1%,·
COc1ccc(Cl)cc1NC(=O)C1CCN(S(C)(=O)=O)CC1,0%,13%,4%,7,0%,·
Cc1cc(C(=O)COC(=O)c2cccnc2Cl)c(C)n1-c1c(C)n(C)n(-c2ccccc2)c1=O,-16%,41%,1%,3,-5%,5%
SMILES,JMJD2A Tudor,HP1b chromo inh,L3MBTL1 inh,PI5P4Ka inh,BAZ2B block,KDM4E inh
O=C1/C(=C\c2ccc(-c3ccccc3[N+](=O)[O-])o2)C(c2ccccc2)=NN1c1ccccc1,5.6µM*,7.9µM*,-5%[11.4 µM],-8,6.3µM*,-18%
CCC(c1c(C)[nH]oc1=O)c1c(C)[nH]oc1=O,25µM*,-4%,-2%,-2,-97%,-17%
O=C(CCN1C(=O)/C(=C\c2ccco2)SC1=S)Nc1ccc(C(=O)O)c(O)c1,56µM*,?,·,-74*,35µM*,·
CCCCNC(=S)N/N=C/c1cccc(OCC)c1O,-20%,20%,3%,2,-26%,-18%
O=C(O)/C=C/C(=O)Nc1ccc(Cc2ccc(NC(=O)/C=C/C(=O)O)cc2)cc1,-10%,20%,·,?,-29%,0%
CC(C)(c1ccccc1)c1ccc(OCCCNCCO)cc1,-15%[11.4 µM],-7%,·,6,56µM*,?
Cc1c(C(=O)N(C)c2cccc(C(F)(F)F)c2)sc2nc3n(c(=O)c12)CCCCC3,?,83%,·,·,32µM*,·
COc1ccc(NCc2ccccc2[N+](=O)[O-])cc1OC,50µM*,?,?,-1,50µM*,?
CC(CC(=O)NCc1ccc(Cl)cc1)c1ccccc1 (stereo unspecified),7%,36%,3%,5,-2%,·
O=C1c2cccc3cccc(c23)C(=O)N1c1ccc2ncccc2c1,79µM*,-17%,-3%,6,?,-1%
O=C(Nc1ccc(Cl)c(Cl)c1)Nc1ccc(N2CCCC2)c(S(=O)(=O)Nc2ccccc2Cl)c1,-25%,29%,-9%,1,-6%,?
C/C(=N/NC(=O)CNC(=O)Cc1ccc(Cl)cc1)c1ccco1,-5%,22%,2%,-4,-5%,7%
Clc1ccc(/C=N/N2CCCCC2)cc1,50µM*,-12%,?,10,-38%,3%
O=C(CN1C(=O)NC2(CCOc3ccccc32)C1=O)NCCc1ccccc1 (stereo unspecified),-11%,13%,-4%,-12,·,·
O=C(COC(=O)c1ccc([N+](=O)[O-])o1)Nc1ncc(Cl)cc1Cl,-21%,-12%,?,-27,·,·
O=C1CCc2cc(S(=O)(=O)Nc3ccccc3-c3ccccc3)ccc2N1,-20%,·,·,·,·,·
O=C(COC(=O)c1cc[n+]([O-])cc1)Nc1cccc(F)c1,-21%,53%,0%,-8,·,·
Cc1cc(N=Cc2c(O)n(-c3ccc(C)c(C)c3)c(=O)c3ccccc23)no1,·,·,8%,·,-16%,?
O=C(O)/C=C/C(=O)Nc1ccc(C2(c3ccc(NC(=O)/C=C/C(=O)O)cc3)c3ccccc3-c3ccccc32)cc1,-35%,17%,-18%,-58*,50µM*,·
Cc1[nH]n(-c2ccccc2)c(=O)c1N=Nc1ccc(F)cc1,?,-20%,·,0,4.5µM*,·
C[N+]1(C)CCC(=C2c3ccccc3CC(=O)c3sccc32)CC1,-22%,21%,?,·,7.1µM*,3%
COC(=O)C1=C/C=C\CN(C(c2ccccc2)c2ccccc2)/C=C\1C(=O)OC,·,·,·,0,·,·
Cc1ccc(C(=O)N/C(=C\c2ccc(Cl)cc2)C(=O)NC2CCCCC2)cc1,-6%,47%,·,·,5%,·
